The panel holds about 83,000 compounds, 20% with a hit somewhere; the sample as a whole holds those more often.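 Compound tested at a single concentration for 48 hours in 96-well plates; a percent growth value below 10 was scored as active.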 Values without a mark were called inactive. Calls of active or inactive are those of the source.
Columns and labels:
Test in all cases: NCI-60 one-dose screen, 48 h (100 = growth as untreated, 0 = no growth, -100 = all killed)
Settings in all cases: 10 µM unless noted
[1] = test system: HCT-15 colon
[2] = test system: HT29 colon
[3] = test system: SNB-75 CNS
[4] = test system: SNB-19 CNS
[5] = test system: U251 CNS
[6] = test system: PC-3 prostate
[7] = test system: SK-MEL-5 melanoma
[8] = test system: UACC-62 melanoma
[9] = test system: LOX IMVI melanoma
[10] = test system: SK-MEL-28 melanoma
[11] = test system: SN12C renal
[12] = test system: UO-31 renal
[13] = test system: TK-10 renal
[14] = test system: CAKI-1 renal
[15] = test system: A498 renal
[16] = test system: CCRF-CEM leukemia
[17] = test system: MOLT-4 leukemia
[18] = test system: ACHN renal
[19] = test system: SK-MEL-2 melanoma
[20] = test system: EKVX NSCLC

COc1ccc(Nc2ncnc3c2sc2nc(C)cc(C)c23)cc1
growth [1]: 96%
growth [2]: 105%
growth [3]: 74.4%
growth [4]: 99.2%
growth [5]: 103%
growth [6]: 92.7%
growth [7]: 99.8%
growth [8]: 100%
growth [9]: 96.7%
growth [10]: 105%
growth [11]: 99.7%
growth [12]: 91.5%
growth [13]: 115%
growth [14]: 99.2%
growth [15]: 91%
growth [16]: 104%
growth [17]: 95.9%

CCCCn1c(C)nc2ccc(Nc3nc(Cl)nc4nc[nH]c34)cc21
growth [1]: 82.6%
growth [2]: 79.9%
growth [3]: 62.8%
growth [4]: 90.5%
growth [5]: 74.5%
growth [6]: 36.3%
growth [7]: 63.6%
growth [8]: 69.8%
growth [9]: 90.2%
growth [10]: 94.3%
growth [11]: 74.6%
growth [13]: 67.3%
growth [18]: 79%
growth [14]: 60.5%
growth [15]: -0.303% (active)
growth [16]: 53%
growth [17]: 37.9%

COc1cccc2nc(Nc3cccc(NC(=O)c4cc(N5CCOCC5)cc(C(F)(F)F)c4)c3)ccc12
growth [1]: 48.2%
growth [2]: 43.4%
growth [3]: 50.1%
growth [4]: 74.6%
growth [5]: 50.6%
growth [6]: 36.8%
growth [7]: 42.7%
growth [8]: 71.4%
growth [9]: 56%
growth [19]: 79.4%
growth [20]: 64%
growth [11]: 57%
growth [12]: 42.3%
growth [13]: 65.9%
growth [18]: 45.1%
growth [14]: 60.7%
growth [15]: 99.4%
growth [16]: 48.9%
growth [17]: 35.2%

O=c1cc(N2CCOCC2)oc2c(-c3ccc4c(c3)OCCO4)csc12
growth [1]: 16.9%
growth [2]: 10.8%
growth [3]: -16.6% (active)
growth [4]: 25.6%
growth [5]: 31.2%
growth [6]: 21.8%
growth [7]: -7.05% (active)
growth [8]: -1.9% (active)
growth [9]: 10.3%
growth [10]: 22.3%
growth [11]: 20.2%
growth [12]: 1% (active)
growth [13]: -14.5% (active)
growth [18]: 6.19% (active)
growth [15]: -41% (active)
growth [16]: 28%
growth [17]: 4.69% (active)

O=C(OCc1ccc2c(Br)cc(Br)c(O)c2n1)c1cc2ccccc2[nH]1
growth [1]: -66.7% (active)
growth [2]: -82.5% (active)
growth [3]: -46.3% (active)
growth [4]: 45.6%
growth [5]: 22.7%
growth [6]: -55.6% (active)
growth [7]: -47.5% (active)
growth [8]: -83% (active)
growth [9]: -93.4% (active)
growth [19]: -20.6% (active)
growth [20]: -65.5% (active)
growth [11]: -79.2% (active)
growth [12]: -100% (active)
growth [13]: -94.2% (active)
growth [18]: -100% (active)
growth [14]: -97.6% (active)
growth [15]: -1.86% (active)
growth [16]: 2.81% (active)
growth [17]: -8.64% (active)

Cc1ccc(NC(=O)Cn2nncc2CN2C(=O)CSC2=O)cc1C
growth [1]: 94.5%
growth [2]: 105%
growth [3]: 93.3%
growth [4]: 97.9%
growth [5]: 103%
growth [6]: 99.3%
growth [7]: 98.7%
growth [8]: 102%
growth [9]: 93.6%
growth [19]: 102%
growth [20]: 91.3%
growth [11]: 105%
growth [12]: 91.6%
growth [13]: 98.8%
growth [18]: 100%
growth [14]: 96.8%
growth [15]: 93.3%
growth [16]: 106%
growth [17]: 103%

Cc1ccc2oc(=O)cc(-c3nc4ccc([N+](=O)[O-])cc4[nH]3)c2c1
growth [1]: 59.4%
growth [2]: 70.9%
growth [3]: 70.1%
growth [4]: 61.4%
growth [5]: 41.9%
growth [6]: 48.9%
growth [7]: 28.9%
growth [8]: 39.5%
growth [9]: 67.7%
growth [10]: 63.7%
growth [11]: 59.7%
growth [13]: 62%
growth [15]: 43.7%
growth [16]: 51.6%
growth [17]: 39.6%

Cc1nc2ccc(Nc3nc(Cl)nc(N4CCOCC4)n3)cc2n1Cc1ccccc1
growth [1]: 76.9%
growth [2]: 96%
growth [3]: 51.2%
growth [4]: 94.6%
growth [5]: 90.5%
growth [6]: 87.1%
growth [7]: 89.5%
growth [8]: 92.3%
growth [9]: 67.7%
growth [10]: 82.8%
growth [11]: 78.2%
growth [13]: 44.7%
growth [18]: 79.4%
growth [14]: 104%
growth [15]: 91.7%
growth [16]: 45.7%
growth [17]: 25.8%

COc1ccc2[nH]c(C(=O)OCc3ccc4c(Br)cc(Br)c(O)c4n3)cc2c1
growth [1]: -62.1% (active)
growth [2]: -73.6% (active)
growth [3]: -75.5% (active)
growth [4]: 43.1%
growth [5]: -28.3% (active)
growth [6]: -64.9% (active)
growth [7]: -89.6% (active)
growth [8]: -79.5% (active)
growth [9]: -95.4% (active)
growth [19]: -40.3% (active)
growth [20]: -70.9% (active)
growth [11]: -71.2% (active)
growth [12]: -100% (active)
growth [13]: -95.6% (active)
growth [18]: -98.3% (active)
growth [14]: -98.7% (active)
growth [15]: -17.1% (active)
growth [16]: 3.76% (active)
growth [17]: -8.86% (active)
